Compound activity from PubChem.
The list is not random: actives were taken first. Their share in the collection is about 12%.
Sfp inh: qHTS Assay for Inhibitors of Bacillus subtilis Sfp phosphopantetheinyl transferase (PPTase); Potency, µM, for the others: largest response in the series, negative = inhibition, most hits filed as inhibitors; AID 1490, 2009; 310,000 tested, 3.5% active; Biochemical Sfp PPTase activity, qHTS;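 note: the enzyme is Sfp with the accession as filed and its product quenches rhodamine fluorescence; 0% = enzyme reaction without inhibitor and -100% = no enzyme wells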
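Fluorescence-quenching assay with 15 nM Sfp, 5 uM rhodamine-CoA and 12.5 uM BHQ-2-labelled ybbR peptide in pH 7.6 Hepes/MgCl2 buffer. Enzyme was pre-incubated with compound for 15 min at room temperature. Rate was taken from the 30-min fluorescence change (525/598 nm).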
JMJD2A Tudor inh: qHTS Assay for Inhibitors of JMJD2A-Tudor Domain | Lysine-specific demethylase 4A (Homo sapiens), O75164 | AlphaScreen JMJD2A-Tudor / H3K4me3 peptide binding | Potency, µM (highest dose often 114 µM), without a hit: at the highest dose activity change, negative = inhibition, actives largely listed as inhibitors | 390,000 tested, 4.4% active | AID 504339, 2011; note: % is set by controls: 0 for no effect and ±100 for the full control effect; nearly all actives have a fitted effect of over 50% in size
HP1b binding inh: HTS for Inhibitors of HP1-beta Chromodomain Interactions with Methylated Histone Tails; Chromobox protein homolog 1 (Homo sapiens), P83916; AlphaScreen HP1-beta / biotin-H3K9me3 peptide binding; Potency, µM (titrated, usually from 114 µM), for the others: at the top dose activity change, negative = inhibition, most hits filed as inhibitors; 390,000 tested, 0.56% active; note: nearly all actives have a fitted effect of over 70% in size
Target sequence (P83916 whole entry, looked up): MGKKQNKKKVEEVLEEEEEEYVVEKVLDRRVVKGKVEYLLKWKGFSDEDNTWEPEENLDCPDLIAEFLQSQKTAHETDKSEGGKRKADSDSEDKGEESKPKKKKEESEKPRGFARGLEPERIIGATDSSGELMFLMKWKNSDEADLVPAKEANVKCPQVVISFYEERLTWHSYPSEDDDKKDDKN
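Compound inhibition of the preformed complex between 50 nM HP1-beta and 50 nM biotinylated H3K9me3 peptide was read by AlphaScreen. Buffer was PBS pH 7.4 with 0.01% Tween-20. Incubations ran 30 min at room temperature, with 10 ug/mL donor/acceptor beads.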
BAZ2B inh: qHTS Assay for Inhibitors of BAZ2B | Bromodomain adjacent to zinc finger domain protein 2B (Homo sapiens), Q9UIF8 | AlphaScreen BAZ2B-H3K14Ac peptide displacement | Potency, µM (highest dose often 114 µM), inactives show top-dose activity change, negative = inhibition, actives largely listed as inhibitors | 360,000 tested, 4.4% active | AID 504333, 2011; note: % is set by controls: 0 for no effect and ±100 for the full control effect; nearly all actives have a fitted effect of over 60% in size
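AlphaScreen luminescence quantifies BAZ2B engagement of H3K14Ac peptide; the protein and biotinylated peptide are both at 50 nM final, buffer PBS pH 7.4 with 0.01% Tween-20, all steps at room temperature.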
G9a inh: qHTS Assay for Inhibitors of Histone Lysine Methyltransferase G9a; Histone-lysine N-methyltransferase EHMT2 (Homo sapiens), Q96KQ7; G9a H3K9 monomethylation, AlphaScreen, 2 h; Potency, µM (series often up to 102 µM), for the others: at the top dose activity, negative = inhibition, usual class: inhibitors; 350,000 tested, 8.8% active; note: % is set by controls: 0 for no effect and ±100 for the full control effect; nearly all actives have a fitted effect of over 75% in size
Target sequence (Q96KQ7 913-1193 limits assumed): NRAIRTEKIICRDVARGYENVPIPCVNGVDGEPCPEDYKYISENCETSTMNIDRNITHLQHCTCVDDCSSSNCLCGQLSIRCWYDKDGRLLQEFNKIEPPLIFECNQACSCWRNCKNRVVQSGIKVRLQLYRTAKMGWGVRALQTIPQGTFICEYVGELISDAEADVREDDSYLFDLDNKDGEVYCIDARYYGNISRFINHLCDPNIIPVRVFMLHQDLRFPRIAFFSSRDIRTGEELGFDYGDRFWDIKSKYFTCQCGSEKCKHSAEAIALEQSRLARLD
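Step 1: enzyme (final 20 nM) with compound, 15 min RT. Step 2: substrate peptide 500 nM and SAM 20 uM, 2 h RT. Step 3: anti-H3K9me1 antibody and AlphaScreen beads, 10 min, then plate read.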
L3MBTL1 block: qHTS Assay for the Inhibitors of L3MBTL1. AlphaScreen L3MBTL1–H3K9me1 peptide binding. Potency, µM (series often up to 57.1 µM), without a hit: at the top dose activity, negative = inhibition, hits mostly inhibitors. Lethal(3)malignant brain tumor-like protein 1 (Homo sapiens), Q9Y468. 230,000 tested, 0.66% active. AID 485360, 2010; note: % is set by controls: 0 for no effect and ±100 for the full control effect; nearly all actives have a fitted effect of over 60% in size
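First, the protein-peptide complex forms for 30 min at room temperature (L3MBTL1 50 nM, biotinylated H3K9me1 peptide 75 nM). Next, compounds are pin-transferred and incubated 30 min. Finally, AlphaScreen beads are added and read after 30 min.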
Starred values were filed as active, the others as inactive; ? = inconclusive; / = no result given; ! = not active in a repeat; [ ] = dose if it differs, or a comment. Calls come from the whole dose curve; as a rule, active = well fitted curve in the direction sought with a large enough effect; inconclusive = small, poorly fitted or top-dose-only effect, or another doubt; inactive = no such curve, though single readings can be large; an effect the other way counts as inactive or inconclusive. Potency is the fitted concentration of half-maximal effect.

SMILES	Sfp inh	JMJD2A Tudor inh	HP1b binding inh	BAZ2B inh	G9a inh	L3MBTL1 block
CC1=C(C)C(c2ccccc2)NC(=S)N1 (stereo not drawn)	5%	3%	32%	-24%	?	-9%
CN(C)CCCN1c2ccccc2Sc2ccc(Cl)cc21	79µM*!	20µM*	?	40µM*	71µM*!	-21%
COc1ccccc1Cc1nc2ccccc2n1S(=O)(=O)c1ccc(Cl)cc1	7%	-14%	30%	-5%	25µM*	10%
CC(C)c1nnc(NC(=O)c2nc(S(=O)(=O)Cc3ccccc3F)ncc2Cl)s1	-24%	4%	46%	?	20µM*	/
CC(C)N(Cc1ccccc1)C(=O)c1nc(-c2ccc(Cl)cc2)n2c1CCCCC2	/	45µM*	-15%	35µM*	?	/
O=C(c1nc(-c2ccc(Cl)cc2)n2c1CCCCC2)N1CCN(c2ccc(F)cc2)CC1	/	40µM*	?	40µM*	?	/
Nc1n[nH]c(S(=O)(=O)CCCc2ccccc2)n1	15%	-14%[11.4 µM]	67%	-4%	50µM*	3%
Cc1ccccc1C(=O)N1CCC(C(=O)Nc2ccccn2)CC1	/	-11%	13%	-7%	12%[2.33 µM]	-8%
O=C(NC(=S)Nn1cnnc1)c1ccccc1Cl	40µM*	-21%	-23%	?	14µM*	/
COc1ccc(C(c2nnnn2C2CCCC2)N2CCN(C3CCCC3)CC2)cc1OC (stereo not drawn)	2%	56µM*	15%	-34%	?	6%
CCOc1cc(N2CCOCC2)c(OCC)cc1NC(=O)C(NC(=O)c1c(F)cccc1F)C(C)C (stereo not drawn)	/	-15%	22%	/	/	/
O=C(COc1ccc(Cl)cc1)NN=C1CCCCCCC1	4%	-4%	18%	-9%	59%	/
O=C(N/N=C/c1ccc(OCc2ccc(F)cc2)cc1)c1ccccc1	3%	-8%	26%	10%	24%	-23%
S=c1[nH]c2ccccc2n1Cc1ccccc1	14µM*	?	?	-10%	/	-1%
O=c1c(O)c(-c2ccccc2O)oc2cc(O)cc(O)c12	7%	/	/	/	/	/
CC(=O)Nc1ccc(NC(=O)c2nc(S(=O)(=O)Cc3ccccc3)ncc2Cl)cc1	-26%	0%	47%	-30%	-12%[0.501 µM]	/
Cc1nc(SC(C)C(=O)NCC2CCCO2)c2cc(-c3ccccc3)sc2n1 (stereo not drawn)	/	-1%	51%	-8%	1%[0.501 µM]	-10%
Cc1ccc(C)c(NC(=O)Cn2c(=O)oc3cc(S(=O)(=O)NCc4ccccc4)ccc32)c1	/	-27%	14%	-15%	-1%[59 µM]	/
Cc1cccc(NS(=O)(=O)c2ccc(C)c(C(=O)NCC(c3cccs3)N(C)C)c2)c1 (stereo not drawn)	/	-34%	-5%	-10%	?	-3%
O=C1S/C(=C/c2ccc(N3CCOCC3)o2)C(=O)N1Cc1ccc(F)cc1	3.5µM*	89µM*	19%	-33%	7.9µM*	-3%
COc1cccc(NC(=O)[C@H](CC(C)C)NC(=O)[C@@H]2Cc3ccccc3CN2)c1	3%	79µM*	4%	?	17%[0.0925 µM]	/
COc1ccccc1NC(=O)CSc1nnc(NC(=O)Nc2ccc(C)cc2)s1	/	-15%	17%	-3%	?	/
CCC(c1nnc(SCC(=O)NCCc2ccc(Cl)cc2Cl)o1)N(C)C (stereo not drawn)	?	-11%	11%	-4%	40µM*	2%
O=C(Nc1cc(Cl)cc(Cl)c1)c1coc(=O)c(Br)c1	-15%	-32%	-11%	56µM*	50µM*	?
CCOc1ccc(C(=O)NCC(=O)NCC(c2cccs2)N2CCOCC2)cc1 (stereo not drawn)	/	-1%	41%	11%	?	10%
SMILES	Sfp inh	JMJD2A Tudor inh	HP1b binding inh	BAZ2B inh	G9a inh	L3MBTL1 block
O=c1c(-c2cccs2)nc2cnc(N3CCNCC3)nc2n1Cc1cccs1	18µM*	/	/	/	12%[0.501 µM]	/
Cc1ccc(CNC(=O)Cn2cnc3c(OCc4ccccc4)ncnc32)o1	/	-23%	19%	/	/	-3%
O=C(NNc1ncnc2ccccc12)c1cccc(Cl)c1	-1%	6%	37%	79µM*	79µM*	/
C=CCn1c(=S)[nH]c2sc3c(c2c1=O)CCCC3	12%	-22%	27%	0%	20%[0.501 µM]	1%[2.29 µM]
O=C(NCCc1nc2ccccc2n1CCCOc1ccccc1Cl)C1CCCCC1	/	-14%[57.1 µM]	20%[57 µM]	/	/	/
COc1ccccc1S(=O)Cc1ccc(C(=O)NCCc2ccc(Cl)cc2)o1 (stereo not drawn)	-7%	-8%	72%	1%	40µM*	/
Cc1cc(C)c2c(N)c(C(=O)c3ccc(Br)cc3)oc2n1	1%	3%	62%	-6%	35µM*	12%
O=C(Nc1ccccc1)Nc1nnc(/C=C/c2ccccc2Cl)s1	16%	-5%	22%	2%	1%	8%
O=C(O)CSc1ccccc1C(=O)O	-1%	-25%	10%	-10%	45µM*	/
O=C(CCN1C(=O)C2CC=C(Cl)CC2C1=O)N1CCCCC1 (stereo not drawn)	89µM*	?	-1%	-8%	11µM*	-14%
COC(=O)C1=COC(O[C@H]2OC(CO)[C@H](O)C(O)C2O)[C@H]2C1C(=O)C[C@@H]2C (stereo partly drawn)	3%	/	/	/	/	/
Cn1c(=O)c2ccccc2n2c(CCl)nnc12	22%	-4%	26%	-2%	-8%	/
N=c1nc(-c2ccccc2)n(-c2ccccc2)s1	/	5.6µM*	?	/	/	/
CCOc1cc(/C=C2/C(=N)N3C(=NC2=O)SN=C3S(C)(=O)=O)ccc1OS(=O)(=O)c1ccccc1	-5%	?	-7%[57 µM]	?	/	/
